Rows were chosen to be rich in hits. Some 0.24% of all compounds tested hit in one or more screens of this group.
NPYLR7 ag: mosquito NPYLR7 agonism. HEK293T NPYLR7/Galpha15, GCaMP6s calcium fluorescence. activation, % at 10 µM. 0.15% of 270,000 active. AID 1259423; in the data active = activation above about 40%;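 note: 0% = vehicle and 100% = reference agonist at the receptor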
hcGAS lum: blocks human cGAS activity | AID 1259398 | inhibition, % at 12.5 µM | Q8N884 | 0.081% of 290,000 active | recombinant h-cGAS, ATP depletion, Kinase-Glo luminescence;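 note: 0% = vehicle reaction and 100% = reaction without DNA for no activity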
mcGAS inh: blocks mouse cGAS activity; Q8C6L5; recombinant cGAS, Kinase-Glo ATP depletion luminescence; inhibition, % at 12.5 µM; 0.15% of 160,000 active;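 note: 0% = negative control wells and 100% = reference inhibitor with no enzyme activity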
Active calls of the source: *; . = no result given; ! = not confirmed by another sample. Cut-off read from the data, not from the text of the source, unless noted: active = inhibition above about 40%; inactive = the rest.

SMILES	NPYLR7 ag	hcGAS lum	mcGAS inh
O=c1[nH]c(SCCO)nc2sc3c(c12)CCCC3	40*	-1	-6
CC(NCC1CCC1)c1ccccc1 (centres undefined)	-7	-3	.
CCC(CC)NC(=O)CN1c2cccc3cccc(c23)S1(=O)=O	13	-16	.
NC(=O)c1cnc(Sc2ccc3[nH]c(=O)oc3c2)c(Cl)c1	16	-8	-15
CCN1CCc2c(sc(NC(=O)c3ccc(OC)cc3)c2-c2nc3ccccc3s2)C1	10	0	-3
Nc1nc(-c2cc(I)c(O)c(I)c2)cs1	-2	66*	102*
Nc1c(NC(=O)N2CCN(C3CCCC3)CC2)c(-c2ccc(Cl)cc2)nn1-c1ccccc1	5	164*	.
CC(=O)Nc1cccc(-n2c(C)nnc2SCc2ccccc2C#N)c1	-4	-7	.
Cc1nc(SCCO)c2c3c(sc2n1)CCCC3	-1	-5	7
O=C1N=c2ccccc2=C1c1sc(=S)n(-c2ccccc2)c1O	-10	-5	-5
C=c1onc(-c2ccccc2)c1=c1[nH]/c(=C\C(Br)=C\c2ccccc2)c(=O)o1	-5	-5	-4
CCCCN1C(=O)C(=Cc2cccnc2)NC1=S	6	-6	.
O=C(Oc1cc(OC(=O)c2ccccc2)c2c(c1)O[C@H](c1ccc(OC(=O)c3ccccc3)c(OC(=O)c3ccccc3)c1)[C@@H](OC(=O)c1ccccc1)C2)c1ccccc1	-6	-6	.
CCc1ccc(/C=C2\C(=O)NN(c3ccc(Cl)c(Cl)c3)C2=O)cc1	6	-8	15
COc1ccc(-c2nn(-c3ccccc3C)cc2CN(C)Cc2ccncn2)cc1F	.	-7	-11
CC(C)NC(=O)C(C#N)=Cc1ccc(O)cc1	4	7	2
CCOC(=O)c1c(-c2ccc(C)cc2)csc1N=Cc1nc(-c2ccccc2)oc1O	3	-7	-7
CC1=NN(c2ccc(Br)cc2)C(=O)/C1=C/c1ccccc1OCc1ccccc1	4	2	-3
Cc1ncsc1CCn1ccnc1-c1cc2ccccc2n(C)c1=O	4	-2	-2
COc1ccc(C(=O)N[C@@H]2CCCCC2NC(=O)C2CCCN(C(=O)CCc3ccccc3)C2)cc1 (some centres undefined)	.	-2	79*
COc1cc(OC)cc(C(=O)N(CC(=O)N(Cc2ccc(F)cc2)Cc2ccco2)CC2CCCO2)c1 (centres undefined)	4	-1	-6
CCNc1ccc(OC)nc1	55*	0	.
COc1cc(C=CC(=O)c2ccc3c(c2)OCCO3)cc(Br)c1O	145*	-10	-6
O=C(CN1CCc2ccccc2C1)N1N=C(c2ccccc2F)CC1c1ccc(Cl)cc1 (centres undefined)	15	60*	-3
Cc1ccc(-n2ncc(C(=O)N3CCN(C)CC3)c2C)cc1	15	-4	-4
N#Cc1c(N)nc(SCC(=O)c2ccccc2)c(C#N)c1-c1ccc(O)cc1	-4	-1	-3

From PubChem
